For 20 compounds, gametocyte viability results are on record in the supplement of paper PMC12297408.

Structures can show the parent of a compound that is named as a salt. A number with no mark means an inactive call.

In one test the test system is Plasmodium falciparum NF54/iGP1_RE9H ulg8 stage V gametocytes. The test is described as follows: gametocyte viability (luciferase signal relative to DMSO control) (% of DMSO control); higher = less gametocytocidal activity, active = 50 or less. The conditions noted are these: concentration: 1 µM; exposure time: 72 h. How it is done: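 Synchronous P. falciparum NF54/iGP1_RE9H ulg8 mature stage V gametocytes (day 12) were exposed to Cayman Epigenetics Screening Library compounds at 10 µM or 1 µM for 72 h at 37 °C. Viability was read as RE9H luciferase bioluminescence, normalised to DMSO plate controls (100%); 50 µM methylene blue was the positive control.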
In the case of `CC1CC/C(=N\Nc2nc(-c3ccc(Cl)cc3)cs2)C1` (stereo not given) [CPTH6 (hydrobromide)], the gametocyte viability was 86.6.
Still for that read-out and setting: with `NC(=O)[C@H](CCCN=C(N)CF)NC(=O)c1ccccc1` [F-Amidine (trifluoroacetate salt)] the figure was 103; with `CCCCc1nc2cc(/C=C/C(=O)NO)ccc2n1CCN(CC)CC`, 76.9.
The same measure, in the same setting: with `O=C(NO)c1ccc(CC(=O)N(CCO)c2ccccc2)cc1` the figure was 88.9; with `COC(=O)c1ccc2c(c1)nc(NC(=O)c1ccccc1)n2CCCc1ccccc1`, 86.9; with `CC(C)N(CCCNC(=O)Nc1ccc(C(C)(C)C)cc1)C[C@H]1O[C@@H](n2ccc3c(N)ncnc32)[C@H](O)[C@@H]1O`, 94.6.
Same read-out and setting: with `CN1CCN(C(=O)CNC2CC2c2ccc(OCc3ccccc3)cc2)CC1` (stereo not given) [RN-1 (hydrochloride)] the figure was 89.1; with `O=C(/C=C/C#Cc1cccc(NS(=O)(=O)c2ccccc2)c1)NO` [Oxamflatin], 101.
In the case of `Nc1cc(F)ccc1NC(=O)c1ccc(CNC(=O)/C=C/c2cccnc2)cc1` [Chidamide], the gametocyte viability was 92.7.
On the same count and under the same terms, with `COc1cc(C#N)ccc1S(=O)(=O)Nc1ccc2c(c1)cc(C)c(=O)n2C` the figure was 86.6.
The same measure, in the same setting: with `N[C@H]1C[C@@H]1c1ccc(-c2cccc(O)c2)cc1` the figure was 92.2.
For `O=C(Nc1cccc(Br)c1)c1cccc(S(=O)(=O)N2CCCCCC2)c1`, the gametocyte viability is 85.8.
The same measure, in the same setting: with `Nc1ncn([C@@H]2O[C@H](CO)[C@@H](O)[C@H]2O)c(=O)n1` [5-Azacytidine] the figure was 89.
On the same count and under the same terms, with `Cc1ccc(-n2sc3ccccc3c2=O)cc1` the figure was 90.8.
With `O=C(NCc1ccccc1)c1c(/N=C/c2c(O)ccc3ccccc23)sc2c1CCCC2`, the gametocyte viability is 103.
Same read-out and setting: with `CCCCNNC(=O)c1ccc(Br)cc1` the figure was 84.
For the compound `COc1cccc2c1c(O)c(C(=O)N(C)c1ccc(C(F)(F)F)cc1)c(=O)n2C` [Tasquinimod], the gametocyte viability is 83.1.
Same read-out and setting: with `O=C(O)c1ccnc(C(=O)O)c1` [2,4-Pyridinedicarboxylic Acid (hydrate)] the figure was 90.8; with `Nc1ccccc1NC(=O)c1ccc(CNc2nccc(-c3cccnc3)n2)cc1` [Mocetinostat], 89.7.
On the same count and under the same terms, with `CC(C(=O)Nc1cccc(/N=C/c2c(O)ccc3ccccc23)c1)c1ccccc1` (stereo not given) [Salermide] the figure was 88.8.

Staying with this test, now noted: concentration: 10 µM; exposure time: 72 h.
`CC1CC/C(=N\Nc2nc(-c3ccc(Cl)cc3)cs2)C1` (stereo not given) [CPTH6 (hydrobromide)]: the gametocyte viability was 82.2.
Same read-out and setting: with `NC(=O)[C@H](CCCN=C(N)CF)NC(=O)c1ccccc1` [F-Amidine (trifluoroacetate salt)] the figure was 95.9; with `CCCCc1nc2cc(/C=C/C(=O)NO)ccc2n1CCN(CC)CC`, 62.4.
Same read-out and setting: with `O=C(NO)c1ccc(CC(=O)N(CCO)c2ccccc2)cc1` the figure was 93.5.
On the same count and under the same terms, with `COC(=O)c1ccc2c(c1)nc(NC(=O)c1ccccc1)n2CCCc1ccccc1` the figure was 54.7; with `CC(C)N(CCCNC(=O)Nc1ccc(C(C)(C)C)cc1)C[C@H]1O[C@@H](n2ccc3c(N)ncnc32)[C@H](O)[C@@H]1O`, 94.1.
Take `CN1CCN(C(=O)CNC2CC2c2ccc(OCc3ccccc3)cc2)CC1` (stereo not given) [RN-1 (hydrochloride)]: the gametocyte viability was 72.8.
Same read-out and setting: with `O=C(/C=C/C#Cc1cccc(NS(=O)(=O)c2ccccc2)c1)NO` [Oxamflatin] the figure was 168; with `Nc1cc(F)ccc1NC(=O)c1ccc(CNC(=O)/C=C/c2cccnc2)cc1` [Chidamide], 93.4.
On the same count and under the same terms, with `COc1cc(C#N)ccc1S(=O)(=O)Nc1ccc2c(c1)cc(C)c(=O)n2C` the figure was 91.4.
With `N[C@H]1C[C@@H]1c1ccc(-c2cccc(O)c2)cc1`, the gametocyte viability was 79.4.
The same measure, in the same setting: with `O=C(Nc1cccc(Br)c1)c1cccc(S(=O)(=O)N2CCCCCC2)c1` the figure was 69.8.
Regarding `Nc1ncn([C@@H]2O[C@H](CO)[C@@H](O)[C@H]2O)c(=O)n1` [5-Azacytidine], the gametocyte viability is 90.8.
For the compound `Cc1ccc(-n2sc3ccccc3c2=O)cc1`, the gametocyte viability was 59.8.
The same measure, in the same setting: with `O=C(NCc1ccccc1)c1c(/N=C/c2c(O)ccc3ccccc23)sc2c1CCCC2` the figure was 94.2; with `CCCCNNC(=O)c1ccc(Br)cc1`, 56.1.
On the same count and under the same terms, with `COc1cccc2c1c(O)c(C(=O)N(C)c1ccc(C(F)(F)F)cc1)c(=O)n2C` [Tasquinimod] the figure was 82.9.
Same read-out and setting: with `O=C(O)c1ccnc(C(=O)O)c1` [2,4-Pyridinedicarboxylic Acid (hydrate)] the figure was 90.6.
Consider `Nc1ccccc1NC(=O)c1ccc(CNc2nccc(-c3cccnc3)n2)cc1` [Mocetinostat], for which the gametocyte viability is 88.2.
As to `CC(C(=O)Nc1cccc(/N=C/c2c(O)ccc3ccccc23)c1)c1ccccc1` (stereo not given) [Salermide], the gametocyte viability is 88.4.
